Consider 40 compounds from PubChem BioAssay (NCI).

Compounds without any hit were thinned out: in the full panel of roughly 83,000, 20% have a hit.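 Method: cells in 96-well plates; compound added at one concentration; 48 h incubation; percent growth measured; values under 10 scored active.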 Values without a mark were called inactive. Calls of active or inactive are those of the source.

The assay concerns MCF7 breast. Kind of assay: NCI-60 one-dose screen, 48 h (100 = growth as untreated, 0 = no growth, -100 = all killed). The settings on record: 10 µM unless noted. On the procedure:
Growth inhibition of the MCF7 human tumor cell line is measured as a screen for anti-cancer activity. Cells are grown in 96 well plates and exposed to the test compound for 48 hours. Compounds are tested at a single concentration, which is 10^-5 M for most compounds. The reported endpoint is percent growth (GI% or GIPRCNT), where numbers from 0 - 100% represent growth inhibition, and numbers from -100% - 0 represent cell death. For example, a value of 40 represents 60% growth inhibition. A value of 0 means no net growth occurred over the course of the experiment. A value of -40 indicates 40% of cells at the beginning of the experiment died by the end of the experiment. A value of -100 means all cells are dead at the end of the experiment.
NCI-60 Human Tumor Cell Lines Screen was performed using the standard one-dose NCI protocol, which is described in more detail at https://dtp.cancer.gov/discovery_development/nci-60/default.htm.
Compounds with GIPRCNT values below 10 were considered active. Activity score was based on GIPRCNT using the following formula: […]
Score is 0 for GIPRCNT values of 100 or above, 50 for GIPRCNT values of 0, and 100 for GIPRCNT values of -100.
As for `N[C@@H](Cc1ccccc1)[C@@H](O)C(=O)NCc1ccc(F)cc1`, the growth was 94.9%.

For the compound `CC1(C)C2CC1C1(/C=N\Nc3ccccc3)C(C2)C(C#N)(C#N)C1(C#N)C#N` (stereo not given), the growth was 94.8%.

As to `Cc1cc(N2CCCC2)nc(N(CCCNc2ccnc3cc(Cl)ccc23)Cc2ccccn2)n1`, the growth is 47.3%.

Take `CCN1C(=O)N(CC)C2Nn3c(s/c(=C4\C(=O)N(CCC(C)C)c5ccccc54)c3=O)=NC21` (stereo not given): the growth is 15.1%.

With `N#Cc1c(-c2ccc(Cl)cc2)nc2c(c(-c3ccccc3)nn2-c2ccccc2)c1-c1ccc(O)cc1`, the growth is 19.6%.

As to `COc1ccc(CNC(=O)C(=O)[C@H](Cc2ccccc2)NC(=O)c2[nH]c3ccccc3c(=O)c2C)cc1`, the growth was 94.3%.

Turning to `O=C(Nc1ccc(Cl)cc1F)c1ccccc1O`, the growth was 47.6%.

Regarding `O=C1CSC(c2c(Cl)cccc2Cl)N1c1nc(Cl)cc(=O)[nH]1` (stereo not given), the growth is 107%.

As for `COc1cccc(-c2nc(-c3ccc(NC(=O)OC(C)C)cc3)[nH]c2-c2ccnc(Br)c2)c1`, the growth was 10.5%.

On to `O=S(=O)(Nc1ccc(-c2nc(-c3cccc(OCCN4CCOCC4)c3)c(-c3ccnc(Br)c3)[nH]2)cc1)c1ccccc1`, for which the growth was 9.52% (active).

For the compound `Cc1ccc(/C=N\NC(=O)c2[nH]c3ccc(F)cc3c2-c2ccccc2)cc1`, the growth was 15.3%.

On to `CCOC(=O)C1=C(N)Oc2c(sc3c(CC)cccc23)C1c1ccc(F)cc1` (stereo not given), for which the growth is 10.2%.

In the case of `c1cc(-c2nnc(SSc3ncnc4nc[nH]c34)o2)ccn1`, the growth is 23%.

Turning to `CCCCCCn1c(-c2ccc(C(=O)O/N=C(\N)c3ccc4c(c3)OCO4)cc2)nc(-c2ccccc2)c1-c1ccccc1`, the growth is 7.05% (active).

On to `Brc1c[n+](Cc2ccc3ccccc3c2)cn1Cc1ccc2ccccc2c1`, for which the growth was 14.3%.

With `COc1ccc(S(=O)(=O)n2c3ccccc3n3ncc(-c4nnc(C)o4)c23)cc1`, the growth was 18.9%.

As for `Cc1ccc2sc3c(NCCCN)nc4ccccc4c3c(=O)c2c1`, the growth is -21.2% (active).

Take `O=C(N/N=C/c1c(Cl)cccc1Cl)c1ccc(C(F)(F)F)nc1Nc1cccc(C(F)(F)F)c1`: the growth was 1.97% (active).

For the compound `CNC(C)[C@H]1CCC2C3CCC4C[C@@H](N(C)C(=O)c5ccccc5)CC[C@]4(C)C3CC[C@@]21C` (stereo not given in full), the growth was 5.05% (active).

Consider `COc1cc(/C=C2\C(=O)Nc3ccc(Br)cc32)cc(OC)c1OC`, for which the growth is 24.2%.

Take `CCN(CC)CCNC(=O)c1cn2ncnc(Oc3ccc(NC(=O)Nc4ccc(Cl)c(C(F)(F)F)c4)cc3)c2c1C`: the growth was -84.4% (active).

Regarding `COc1cc2cc(Oc3ccc(NC(=O)Nc4ccc(Cl)c(C(F)(F)F)c4)cc3)c(C)nc2cc1OCCN1CCOCC1`, the growth was 4.87% (active).

Regarding `C/C(=C\C(=O)c1ccc(Cl)cc1)c1ccc(Cl)cc1`, the growth was 19.4%.

Consider `CCOC(=O)CCN(C(=O)Nc1ccccc1)C1CCCCC1`, for which the growth was 98.4%.

Turning to `CC(=O)CC(c1ccccc1)c1c(C)[nH]c2ccccc12` (stereo not given), the growth is 96.2%.

For the compound `Fc1cc2c(cc1Cl)N(c1ncnc3ccc(-c4cnc5cnccn45)cc13)CC2`, the growth was 75.8%.

For `CCC(=O)Nc1ccc(-c2nc(-c3cccc(OC)c3)c(-c3ccnc(Br)c3)[nH]2)cc1`, the growth is 25.5%.

Take `COc1ccc(/C=N/Nc2cc(=O)[nH]c3ccc(Cl)cc23)cc1`: the growth is 35.2%.

`Cc1ccc(C(=O)N/N=C/c2cccc(Oc3ccccc3)c2)cn1`: the growth was 37.2%.

With `COc1nc2ccccc2cc1-c1nc2c(cnn2-c2ccccc2)c(=O)[nH]1`, the growth is 20.9%.

Turning to `COc1ccc(N)c(N)c1`, the growth was 60.2%.

On to `CC1=C(SCCC(=O)OC(C[Se]C2=C(C)C(=O)c3ccccc3C2=O)C(=O)NC(C)(C)C)C(=O)c2ccccc2C1=O` (stereo not given), for which the growth was -63.5% (active).

For the compound `CCOC(=O)/C(C#N)=C\Nc1ccc2ncnc(Nc3ccc(Cl)cc3Cl)c2c1`, the growth is 87.6%.

For the compound `CCOC(=O)/C=C1\S/C(=N\Nc2ccc([N+](=O)[O-])cc2[N+](=O)[O-])N(Cc2ccccc2)C1=O`, the growth was 72.8%.

Regarding `Cc1cc(C)c(-c2c(N)cc(Br)cc2Br)c(N)c1`, the growth is 21.4%.

On to `COc1ccc(S(=O)(=O)n2cc(C3OC(c4cc(OC)c(OC)c(OC)c4)=NN3C(C)=O)c3ccccc32)cc1OC` (stereo not given), for which the growth is 88%.

Turning to `CN1CCN(Cc2ccc(NC(=O)c3cncc(C#Cc4cnccc4C#N)c3)cc2C(F)(F)F)CC1`, the growth was 42.5%.

In the case of `C#Cc1cccc(NC(=O)Nc2ccccc2NC(=O)CCl)c1`, the growth is 0.96% [8.25 µM] (active).

Turning to `CCCCCCNC(=O)Oc1ccc(/C(=C(\C)c2ccc(OC)cc2)c2ccc(OCCN3CCCCC3)cc2)cc1`, the growth was 22.7%.

As to `O=C1c2cccc3cccc(c23)C(=O)N1Nc1nc(NC2CCCCC2)nc(N2CCOCC2)n1`, the growth is 89.3%.
